PubChem BioAssay (EPA / NIEHS)
Activity calls are given as the source filed them. How the source made its calls: active means hit-call score of the fitted dose curve at least 0.9, where 1 is the maximum; inactive means score below 0.9.

How the values were obtained:
[1] = ATG_GLI_CIS: Attagene CIS-FACTORIAL HepG2 Assay for human Zinc Finger Protein GLI1 (AID 2282945); details: HepG2, Attagene cis-factorial reporter mRNA, GLI element; actives raise or lower the signal
In short: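 HepG2 cells transiently transfected with cis-promoter multiplexed reporter units report endogenous transcription factor activity. After 24 h chemical exposure, reporter mRNA was quantified by RT-PCR, 6-FAM labelling, HpaI digestion and capillary electrophoresis, with bidirectional fitting against DMSO.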

[2] = ATG_ISRE_CIS: Attagene CIS-FACTORIAL HepG2 Assay for human Interferon Regulatory Factor 1 (IRF1) binding to an Interferon-Stimulated Response Element (ISRE) (AID 2282948); details: HepG2 ISRE cis-reporter (Attagene), mRNA transcription readout; actives raise or lower the signal
In short: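 HepG2 cells transiently transfected with multiplexed cis-promoter reporter units; after 24 h compound exposure, reporter mRNA quantified by RT-PCR, FAM labelling, HpaI digestion and capillary electrophoresis. Bidirectional fit versus DMSO baseline.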

[3] = ATG_M_32_CIS: Attagene CIS-FACTORIAL HepG2 Assay for M32 Transcription Factor (Internal Marker) (AID 2282949); details: HepG2 Attagene cis-factorial M32 reporter, mRNA; actives raise or lower the signal;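 further: background control marker of the multiplexed CIS panel rather than a real target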
In short: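 HepG2 cells transiently transfected with multiplexed cis-regulated reporter units, dosed 24 h. Reporter mRNA quantified by RT-PCR, 6-FAM labelling, HpaI digestion and capillary electrophoresis; bidirectional fit vs DMSO.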

[4] = ATG_M_06_CIS: Attagene CIS-FACTORIAL HepG2 Assay for M06 Transcription Factor (Internal Marker) (AID 2282950); details: HepG2 Attagene CIS-FACTORIAL M06 internal marker reporter; actives raise or lower the signal
In short: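 HepG2 cells transiently transfected with cis-regulated multiple reporter transcription units were exposed to chemical for 24 h; reporter mRNA was quantified by RT-PCR, 6-FAM primer labelling, HpaI digestion and capillary electrophoresis, fitted bidirectionally against DMSO.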

[5] = target: Hypoxia-inducible factor 1-alpha (Homo sapiens) (UniProt Q16665); experiment: ATG_HIF1a_CIS: Attagene CIS-FACTORIAL HepG2 Assay for human Hypoxia Inducible Factor 1 (HIF1A) (AID 2282951); details: HepG2 Attagene cis-factorial HIF1a reporter transcription; actives raise or lower the signal
In short: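 Activity is fitted in both directions relative to DMSO. Reporter transcripts are read by RT-PCR, fluorescent primer extension and capillary electrophoresis after 24 h chemical treatment. The cells are HepG2 carrying transiently transfected cis-element-driven reporter units responding to endogenous factors.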

[6] = target: Heat shock factor protein 1 (Homo sapiens) (UniProt Q00613); experiment: ATG_HSE_CIS: Attagene CIS-FACTORIAL HepG2 Assay for human Heat Shock Transcription Factor 1 (HSE) (AID 2282953); details: HepG2 HSE cis-reporter, Attagene RNA transcription; actives raise or lower the signal
In short: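 HepG2 cells transiently transfected with multiple reporter transcription units under cis-regulatory promoter control, measuring endogenous transcription factor activity. After 24 h chemical exposure, reporter mRNA quantified by RT-PCR, fluorescent labelling, HpaI digestion and capillary electrophoresis; bidirectional fit versus DMSO.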

[7] = ATG_MRE_CIS: Attagene CIS-FACTORIAL HepG2 Assay for human Metal Responsive Element (MRE) (AID 2282954); details: HepG2 MRE cis-reporter transcription, Attagene multiplex; actives raise or lower the signal
In short: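 Step one: transfect HepG2 with cis-regulated reporter units. Step two: dose 24 h. Step three: isolate RNA, RT-PCR, 6-FAM label, HpaI digest, capillary electrophoresis. Fit bidirectionally to DMSO.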

Measured: outcome

Heat shock factor protein 1 (Homo sapiens), sequence (Q00613 whole entry, looked up): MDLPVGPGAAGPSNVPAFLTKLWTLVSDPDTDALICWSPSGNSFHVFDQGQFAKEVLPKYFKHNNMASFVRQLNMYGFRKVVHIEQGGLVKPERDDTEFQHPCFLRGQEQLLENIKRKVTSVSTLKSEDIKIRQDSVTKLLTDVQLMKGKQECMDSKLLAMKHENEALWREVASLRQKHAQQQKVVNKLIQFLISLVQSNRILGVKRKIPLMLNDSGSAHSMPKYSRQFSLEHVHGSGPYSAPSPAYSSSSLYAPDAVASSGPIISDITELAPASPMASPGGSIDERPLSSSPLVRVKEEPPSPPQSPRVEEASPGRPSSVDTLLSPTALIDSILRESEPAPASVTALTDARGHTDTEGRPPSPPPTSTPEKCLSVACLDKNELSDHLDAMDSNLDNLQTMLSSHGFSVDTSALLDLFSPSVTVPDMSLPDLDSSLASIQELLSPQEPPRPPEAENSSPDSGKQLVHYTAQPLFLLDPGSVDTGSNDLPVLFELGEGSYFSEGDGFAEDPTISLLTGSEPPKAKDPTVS
Hypoxia-inducible factor 1-alpha (Homo sapiens), sequence (Q16665 whole entry, looked up): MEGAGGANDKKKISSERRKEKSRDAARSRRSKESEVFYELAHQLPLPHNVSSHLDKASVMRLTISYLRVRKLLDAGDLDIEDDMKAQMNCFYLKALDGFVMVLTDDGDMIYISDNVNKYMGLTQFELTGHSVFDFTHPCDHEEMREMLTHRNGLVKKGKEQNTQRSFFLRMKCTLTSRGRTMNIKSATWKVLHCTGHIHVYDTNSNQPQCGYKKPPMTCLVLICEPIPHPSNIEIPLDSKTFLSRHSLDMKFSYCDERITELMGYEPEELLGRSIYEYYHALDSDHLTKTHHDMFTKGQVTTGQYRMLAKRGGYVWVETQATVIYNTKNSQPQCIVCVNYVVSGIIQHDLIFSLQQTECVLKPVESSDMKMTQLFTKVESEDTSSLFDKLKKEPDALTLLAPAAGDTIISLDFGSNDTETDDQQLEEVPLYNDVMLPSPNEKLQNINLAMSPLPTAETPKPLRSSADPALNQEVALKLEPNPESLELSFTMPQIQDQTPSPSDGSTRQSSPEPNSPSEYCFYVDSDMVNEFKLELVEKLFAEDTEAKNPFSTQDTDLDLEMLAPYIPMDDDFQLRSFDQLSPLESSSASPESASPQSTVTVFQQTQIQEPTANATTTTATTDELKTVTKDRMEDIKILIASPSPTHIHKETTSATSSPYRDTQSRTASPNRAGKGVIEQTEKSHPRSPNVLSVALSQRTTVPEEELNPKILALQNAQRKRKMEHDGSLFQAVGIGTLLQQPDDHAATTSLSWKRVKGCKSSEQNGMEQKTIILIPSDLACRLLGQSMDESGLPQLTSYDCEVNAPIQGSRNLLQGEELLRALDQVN

NS(=O)(=O)c1cc(C(=O)O)c(NCc2ccco2)cc1Cl
inactive: all assays above
